Compound activity from PubChem.
The sample as a whole holds a higher share of hits than the screen did.
Artemis inh – Artemis endonuclease inhibitors, primary screen, biochemical, fluorescence intensity, FAM/BHQ-1 hairpin substrate; Protein artemis (Homo sapiens), Q96SD1; recombinant Artemis, quenched FAM hairpin cleavage fluorescence; inhibition, % at 10 µM; 30,000 compounds, 0.78% hits; AID 686954, 2013;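 active = at 10 µM dose, at least 30% inhibition, measured as corrected fluorescence normalized to stimulator and neutral control wells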
Target sequence (Q96SD1 whole entry, looked up): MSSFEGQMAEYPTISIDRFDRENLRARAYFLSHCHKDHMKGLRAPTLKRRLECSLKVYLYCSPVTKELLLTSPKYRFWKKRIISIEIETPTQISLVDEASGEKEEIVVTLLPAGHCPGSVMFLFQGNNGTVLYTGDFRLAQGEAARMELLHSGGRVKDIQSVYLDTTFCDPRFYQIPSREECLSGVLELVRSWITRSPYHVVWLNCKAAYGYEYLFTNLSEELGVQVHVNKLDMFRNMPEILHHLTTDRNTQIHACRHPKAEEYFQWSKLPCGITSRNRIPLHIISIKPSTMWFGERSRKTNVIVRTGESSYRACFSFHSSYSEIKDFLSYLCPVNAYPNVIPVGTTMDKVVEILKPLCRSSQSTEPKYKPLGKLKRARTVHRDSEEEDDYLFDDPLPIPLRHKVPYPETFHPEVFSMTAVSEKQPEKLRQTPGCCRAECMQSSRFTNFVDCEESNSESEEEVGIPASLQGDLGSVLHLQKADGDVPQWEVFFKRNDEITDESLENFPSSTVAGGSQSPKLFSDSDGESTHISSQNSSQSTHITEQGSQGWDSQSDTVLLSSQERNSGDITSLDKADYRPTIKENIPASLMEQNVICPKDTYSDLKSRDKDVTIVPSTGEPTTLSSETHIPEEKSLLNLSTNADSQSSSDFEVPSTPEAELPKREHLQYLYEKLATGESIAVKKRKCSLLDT
* marks the source's active call; other numbers are inactive results.

SMILES	Artemis inh
CC1CC(c2ccccc2)n2nc(NC(=O)CCc3ccccc3)nc2N1 (centres undefined)	0
CN1CCN(C(=S)c2ccc(OCC(=O)Nc3cccc(C(F)(F)F)c3)cc2)CC1	3
COc1ccc(C(=O)c2ccc(Cl)cc2)cc1	-2
CCCCNc1nc2ccccc2[nH]1	1
CC(C)C(C(=O)O)N1C(=O)/C(=C/C=C/c2ccco2)SC1=S (centres undefined)	39*
CNc1nc(Cl)nc(NC(C)(C)C)n1	0
CCn1c(=O)c(C(=O)NCc2ccccn2)c(O)c2ccccc21	-5
Cc1cccc(Nc2ncc3c(n2)CC(c2ccco2)CC3=O)c1 (centres undefined)	7
C=CCn1c(N)c(C(=O)OCCC)c2nc3ccccc3nc21	40*
Cc1ccc(N=Nc2c(=O)[nH]n3c(=O)cc(C)[nH]c23)cc1	12
Clc1ccc(Cn2cc(/C=N/n3cnnc3)c3ccccc32)cc1	3
CCN(CC)c1ncnc2sc(C(=O)N3CCN(c4ccccc4)CC3)c(C)c12	5
Cc1[nH]n2c(=O)cc(-c3ccc([N+](=O)[O-])cc3)nc2c1-c1ccccc1	32*
OC1(c2cccc(C(F)(F)F)c2)CCN(c2ncnc3c2[nH]c2ccc(F)cc23)CC1	14
CCC(C)(C)NC(=O)C(c1ccc(C)cc1)N(Cc1ccco1)C(=O)CCC(=O)Nc1nccs1 (centres undefined)	5
Cc1ccc(-c2cc(C(=O)NCCCn3ccnc3)c3cc(Br)ccc3n2)o1	31*
COC(=O)/C=C/C(=O)Nc1cccnc1	35*
Cc1ccc(C2Nc3ccccc3C(=O)N2Cc2ccco2)cc1 (centres undefined)	2
Cn1c(-c2ccc(CN3CCCCC3)o2)nc2ccccc21	3
COc1ccc(-c2c(C#N)c(SCC(=O)Nc3ccccc3)nc3c2CCCC3)cc1	12
Cn1c(=O)[nH]c(=O)c2c1ncn2CCCc1ccccc1	4
COc1ccc(OC)c(Nc2nc(N)nc(-c3cc4ccccc4o3)n2)c1	1
CCOC(=O)C(=O)/C(=C\N(C)C)c1onc(-c2c(Cl)cccc2Cl)c1C(=O)OC	-1
O=C(c1ccccc1)N1CCN2C(=O)c3ccccc3C12c1ccc(Cl)cc1 (centres undefined)	2
CCOC(=O)n1c(=O)n(Cc2ccc(Cl)c(Cl)c2)c2ccccc21	10
SMILES	Artemis inh
Cc1c(-c2nc(N)nc(Nc3ccccc3)n2)oc2ccccc12	52*
CCn1c(=O)c(C(=O)Nn2c(C)nc3ccccc3c2=O)c(O)c2ccccc21	12
CCCCn1c(-c2ccc([N+](=O)[O-])cc2)n[nH]c1=S	-2
CCOC(=O)c1cc2c(=O)n3cccc(C)c3nc2n(CC2CCCO2)c1=NC(C)=O (centres undefined)	2
COc1ccc2nc(NC(=O)C3CCN(S(=O)(=O)c4cnc[nH]4)CC3)sc2c1	4
Cc1[nH]n2c(=O)c3c(nc2c1-c1ccccc1)CCC3	-1
CCc1nnc(NC(=O)C2c3ccccc3Oc3ccccc32)s1	0
CCOC(=O)c1nnn(-c2nonc2N)c1CN(C)Cc1ccccc1	6
CCOc1ccccc1N1CN(CC)CNC1=S	55*
CCCSc1nc2sc3c(c2c(=O)[nH]1)CCN(Cc1ccccc1)C3	21
Cc1cccc(NC(=O)Cn2c(=O)oc3ccccc32)c1	-8
COc1ccc(S(=O)(=O)Nc2ccccc2C(=O)NC(C)C)cc1OC	-3
CCc1ccc(OCC(=O)NC(=S)Nc2ccc(S(=O)(=O)NC3CCCCC3)cc2)cc1	9
CC(C(=O)O)N1C(=O)/C(=C/C=C/c2ccco2)SC1=S (centres undefined)	40*
O=C(c1ccco1)N1CCN(C(=O)c2cc(-c3ccncc3)nc3ccc(Br)cc23)CC1	11
COc1ccc(OC)c(NC(=O)C2COc3ccccc3O2)c1 (centres undefined)	-1
O=C(O)/C=C/C(=O)Nc1ccccc1-c1ccccc1	2
CN(c1ncc(C(F)(F)F)cc1Cl)n1cc(C(N)=O)c2ccccc2c1=O	3
CC1CC(C)CN(Cc2nc(N)nc(Nc3ccccc3)n2)C1 (centres undefined)	-3
CC(=O)N1CCc2cc(S(=O)(=O)CCC(=O)N3CCN(C(=O)c4ccco4)CC3)ccc21	1
CCc1ccc2nc(N3C(=O)C(O)=C(C(=O)c4ccco4)C3c3cccs3)sc2c1 (centres undefined)	43*
Cc1cc(Cl)ccc1OCCCC(=O)NCC1CCCO1 (centres undefined)	4
Cc1ccc(-c2cc(C(=O)n3cnc4ccccc43)c3ccccc3n2)cc1C	6
CCCCCN(C(=O)COC(=O)c1ccc(Br)o1)c1c(N)n(CCCC)c(=O)[nH]c1=O	-5
O=C(N/N=C\c1ccc(-c2ccccc2[N+](=O)[O-])o1)C1COc2cc3ccccc3cc2O1 (centres undefined)	36*
SMILES	Artemis inh
CC(NC(=O)c1ccccc1NC(=O)CSc1nnnn1C)c1ccccc1 (centres undefined)	-2
O=C(Nc1ncc2c(n1)CC(c1ccco1)CC2=O)c1ccccc1 (centres undefined)	-3
Cc1oc2c(c1C(=O)c1ccc(Cl)cc1)C(=O)C(=O)c1ccccc1-2	50*
CCN1CCc2nc(NC(=O)CC(c3ccccc3)c3ccccc3)sc2C1	39*
Nc1ccc(-c2ccc(N)cc2C(F)(F)F)c(C(F)(F)F)c1	1
COc1ccc(NC(=O)CCn2cccc2)cc1	1
O=C(NC1CS(=O)(=O)CC1NCc1ccccc1)c1ccccc1 (centres undefined)	-4
NC(=O)c1ccsc1NC(=O)COC(=O)Cc1cccc2ccccc12	5
O=C(NC(=S)Nc1ccc2[nH]ncc2c1)c1ccccc1	-2
COc1ccccc1N1CCN(c2nc(N)c(C#N)c(CC#N)c2C#N)CC1	-3
Cc1cccc2cc(=O)[nH]c(C)c12	-3
CCN(CC)c1ccc(/C=N/Nc2nc3ccccc3[nH]2)c(O)c1	38*
Cc1sc(NC(=O)C2CCCCC2C(=O)O)c(C(N)=O)c1-c1ccc(C(C)(C)C)cc1 (centres undefined)	40*
CC(=O)OCCCCON1C(=O)c2ccccc2C1=O	6
Cc1cc(C)n(-c2nc(NC(C)(C)C)nc(NC(C)(C)C)n2)n1	-4
CCOc1ccc(OCC)c(NC(=O)C2CCCN(S(=O)(=O)c3cccs3)C2)c1 (centres undefined)	-2
COc1ccccc1NC(=O)CN1CCN(CC(=O)Nc2ccc3c(c2)OCCO3)CC1	4
CCc1nc(C)c(C#N)c2cc(OC)c(OC)cc12	4
Cn1c(Cc2ccccc2)nnc1SCC(=O)c1cccs1	-7
CC(C)Cn1c2c(c(O)c(C(=O)Nc3ncccc3O)c1=O)CCCC2	30*
Cc1cc(C(=O)N/N=C/c2cc(Br)ccc2OC(=O)c2ccccc2)n[nH]1	10
CCOc1cc(C2CC(=O)c3c(ccc4ccccc34)N2)ccc1O (centres undefined)	-3
CC1CN(C(=O)COc2ncnc3ccccc23)CC(C)O1 (centres undefined)	2
COc1ccccc1S(=O)(=O)Nc1ccc(-c2nnc3n2CCCCC3)cc1	-4
CC(OC(=O)c1nsc(Cl)c1Cl)C(=O)NC(C)(C)C (centres undefined)	-13
Cc1nc2ccccc2nc1N1CCOCC1	4
COc1cccc(CN(C(=O)c2ccco2)C(C(=O)NC2CCCC2)c2cccnc2)c1 (centres undefined)	-2
COC(=O)CN1C(=S)N(Cc2ccccc2)C(=O)C1CC(=O)Nc1ccc(Br)cc1 (centres undefined)	-6
CCOc1nc(NCc2ccco2)nc(Nc2ccc(OC)cc2)n1	5
Cc1ccc(Nc2nc(N)nc(CN3CCCCCC3)n2)cc1	40*
